Compound activity from PubChem.
Shown are actives, neighbours in structure and some others; about 1.2% of the full set was active somewhere.
RGS4-Gao reg = modulates binding of RGS4 to human Galphao; P09471; Multiplexed bead flow cytometry; actives lie on both sides; binding response (% of control), % at 10 µM; hit rate 0.33% among 220,000; AID 1415; in the data active = binding response below about 49% or above about 150%; inactive = in between;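 note: fluorescent Galphao activated with aluminum fluoride binding bead-coupled RGS4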
GSH bead fluor = compound fluoresces at 488/530 nm on GSH beads | GSH beads flow cytometry, compound fluorescence 488/530 nm; active compounds read high | fluorescence (KMESF) at 10 µM | hit rate 0.25% among 190,000 | AID 1776; in the data active = fluorescence above about 89;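 note: glutathione beads carrying GST-tagged Bcl family fusion proteins plus one bare bead set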
Avidin bead fluor = avidin bead compound fluorescence profile; AID 1775; Avidin beads, compound fluorescence 488/530 nm, flow cytometry; active compounds read high; fluorescence (KMESF) at 10 µM; hit rate 0.38% among 220,000; in the data active = fluorescence above about 47
RGS7-Gao = modulates binding of RGS7 to human Galphao; hit rate 0.35% among 220,000; Multiplexed bead flow cytometry; actives lie on both sides; AID 1439; binding response (% of control), % at 10 µM; P09471; in the data active = binding response below about 49% or above about 150%; inconclusive = no clear call, values can overlap the other calls; inactive = in between;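 note: fluorescent Galphao held in activated GDP-AlF4 state binding bead-coupled RGS7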
RGS16-Gao = RGS16-Galphao interaction regulator (human). binding response (% of control), % at 10 µM. AID 1441. hit rate 0.38% among 220,000. O15492+P09471. bead-based flow cytometry RGS16-Galphao binding, fluorescence; actives lie on both sides; call rule not given here;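 note: Galphao activated by GDP with aluminum fluoride before binding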
RGS8-Gao = regulators of human RGS8-Galphao interaction; hit rate 0.34% among 220,000; P09471; multiplexed bead flow cytometry, RGS8-Galphao binding; actives lie on both sides; AID 1423; response (percent of control binding), % at 10 µM; in the data active = response below about 60% or above about 140%; inactive = in between;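 note: Galphao activated as the GDP aluminium fluoride complex binding bead-coupled RGS8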
A number is an active result; 0 = inactive; ? = inconclusive; - = not tested or not shown; [ ] = remark or other dose.

SMILES	RGS4-Gao reg	GSH bead fluor	Avidin bead fluor	RGS7-Gao	RGS16-Gao	RGS8-Gao
Clc1ncc(Cn2cccn2)s1	0	0	0	?	0	0
Cc1ccc(CSc2nnc(-c3ccncc3)n2N)cc1	0	-	0	?	0	0
CCCS(=O)(=O)NCCc1cc2ccc(C)cc2[nH]c1=O	0	88	0	0	0	0
C=CCOC(=O)c1cc(-c2ccc(/C=C3\C(=O)NC(=O)C(C#N)=C3C)o2)ccc1Cl	0	260	0	0	0	0
Cc1cc(N2CCCCC2)nc(N2CCOCC2)n1	0	0	111	0	0	0
Nc1nc2ccc(O)cc2s1	0	187	0	0	0	0
CCOC(=O)CN(C(=O)COc1nc(-c2ccccc2)cc(C)c1C#N)c1ccccc1C	0	-	0	?	0	0
CNC(=S)N1N=C(c2ccc(Br)cc2)CC1c1ccc(Br)cc1 (configuration not stated)	0	0	48	0	0	0
CNC(=O)CCC(=O)Nc1ccc(C)cc1	0	0	0	0	0	0
COc1ccc(CN2C(=O)CC(C(=O)NCCc3ccc(S(N)(=O)=O)cc3)SC2=Nc2ccccc2)cc1 (configuration not stated)	0	0	0	0	0	0
COc1ccc(NC(=O)N2CCOCC2)cc1OC	0	261	0	0	0	0
CS(=O)(=O)N1CCC(C(=O)Nc2ccc(F)cc2F)CC1	0	0	79	0	0	0
O=C(CSc1nnc(Nc2ccccc2)s1)NCc1ccco1	0	0	0	0	0	0
Cc1ccc(/C=C/c2ccc(=O)n(Cc3ccccc3Cl)n2)cc1	0	0	0	0	0	0
C=CCNS(=O)(=O)c1cccc2cc(C(=O)O)c(O)cc12	0	0	50	0	0	0
Cc1ccc(C(C)C)c(OCC(=O)N/N=C/c2cccn2C)c1	0	-	0	?	0	0
COc1ccc(S(=O)(=O)N2CCCCCC2)cc1NC(=O)Cc1ccccc1	0	0	48	0	0	0
C=CCNc1nc(Nc2ccc(OC)cc2OC)nc(OCC)n1	0	0	75	0	0	0
O=c1[nH]ncc(NCc2ccc(Cl)cc2)c1Cl	0	0	0	0	0	0
O=C(Nc1ccc2c(c1)OCO2)C1CCN(C(=O)c2ccc(Cl)cc2)CC1	0	0	0	0	0	0
CCOC(=O)N1CCC(NC(=O)c2ccc(CNS(=O)(=O)c3ccc(F)cc3)cc2)CC1	0	0	61	0	0	0
CC1CCN(S(=O)(=O)c2ccc3ncn(CC(=O)N4CCN(C)CC4)c(=O)c3c2)CC1	0	0	0	0	0	0
Cc1ccc2nc3c(cc2c1)c(NC(=O)c1ccccn1)nn3CC(C)C	0	0	62	0	0	0
CCNc1nc(NC(C)C)nc(Oc2ccc(/C=N/O)cc2)n1	0	0	0	0	0	0
COc1ccc(C=O)cc1COc1ccccc1F	0	0	0	0	0	0
SMILES	RGS4-Gao reg	GSH bead fluor	Avidin bead fluor	RGS7-Gao	RGS16-Gao	RGS8-Gao
O=C(/C=C/c1cc([N+](=O)[O-])ccc1OC(F)F)NCc1ccc(F)cc1	0	265	0	0	0	0
COc1ccccc1/C=C/C(=O)NCC(=O)n1nc(C)cc1C	0	-	0	?	0	0
O=C(N/N=C/c1ccc(-c2ccccc2[N+](=O)[O-])o1)c1cncc(Br)c1	0	0	83	0	0	0
CCc1ccccc1N1CC23C=CC(O2)C(C(=O)OCC(C)C)C3C1=O (configuration not stated)	0	0	56	0	0	0
CCOC(=O)c1ccccc1NC(=O)Cn1cnc2c1c(=O)n(C)c(=O)n2C	-24	0	0	-8.2	-15	7.8
CN1CCN(/C(=N\O)c2nonc2N)CC1	0	0	0	0	0	0
COC(=O)c1c(-c2ccccc2)c[nH]c1C	0	-	-	?	0	0
Cc1ccc(-n2c(C)c([N+](=O)[O-])c3ccc(O)c(CN(C)C)c32)cc1	0	0	0	0	0	0
Cc1nnc(SCC(=O)NCC2CCCO2)n1-c1ccccc1 (configuration not stated)	0	273	0	0	0	0
Cc1nn(CC(=O)O)c(=O)c2ccccc12	0	263	0	0	0	0
Cc1cc(C)n(-c2ncnc3sc4c(c23)CCCC4)n1	0	0	0	0	0	0
